From PMC4336329 (PLoS ONE, 2015)
The whole screen tested about 310,000 compounds, of which about 14,000 (4.5%) showed an effect of 50% or more. Effects have a minus sign here. Many of the other results were omitted from the sample, so strong results are more common in it than they were.

Each compound was assayed against human ether-à-go-go-related gene (hERG) potassium channel (human, UniProt Q12809) (assay: primary screen, population patch clamp on CHO cells stably expressing hERG; higher = less effect of the substance).
Chain of human ether-à-go-go-related gene (hERG) potassium channel (Q12809 whole entry, looked up): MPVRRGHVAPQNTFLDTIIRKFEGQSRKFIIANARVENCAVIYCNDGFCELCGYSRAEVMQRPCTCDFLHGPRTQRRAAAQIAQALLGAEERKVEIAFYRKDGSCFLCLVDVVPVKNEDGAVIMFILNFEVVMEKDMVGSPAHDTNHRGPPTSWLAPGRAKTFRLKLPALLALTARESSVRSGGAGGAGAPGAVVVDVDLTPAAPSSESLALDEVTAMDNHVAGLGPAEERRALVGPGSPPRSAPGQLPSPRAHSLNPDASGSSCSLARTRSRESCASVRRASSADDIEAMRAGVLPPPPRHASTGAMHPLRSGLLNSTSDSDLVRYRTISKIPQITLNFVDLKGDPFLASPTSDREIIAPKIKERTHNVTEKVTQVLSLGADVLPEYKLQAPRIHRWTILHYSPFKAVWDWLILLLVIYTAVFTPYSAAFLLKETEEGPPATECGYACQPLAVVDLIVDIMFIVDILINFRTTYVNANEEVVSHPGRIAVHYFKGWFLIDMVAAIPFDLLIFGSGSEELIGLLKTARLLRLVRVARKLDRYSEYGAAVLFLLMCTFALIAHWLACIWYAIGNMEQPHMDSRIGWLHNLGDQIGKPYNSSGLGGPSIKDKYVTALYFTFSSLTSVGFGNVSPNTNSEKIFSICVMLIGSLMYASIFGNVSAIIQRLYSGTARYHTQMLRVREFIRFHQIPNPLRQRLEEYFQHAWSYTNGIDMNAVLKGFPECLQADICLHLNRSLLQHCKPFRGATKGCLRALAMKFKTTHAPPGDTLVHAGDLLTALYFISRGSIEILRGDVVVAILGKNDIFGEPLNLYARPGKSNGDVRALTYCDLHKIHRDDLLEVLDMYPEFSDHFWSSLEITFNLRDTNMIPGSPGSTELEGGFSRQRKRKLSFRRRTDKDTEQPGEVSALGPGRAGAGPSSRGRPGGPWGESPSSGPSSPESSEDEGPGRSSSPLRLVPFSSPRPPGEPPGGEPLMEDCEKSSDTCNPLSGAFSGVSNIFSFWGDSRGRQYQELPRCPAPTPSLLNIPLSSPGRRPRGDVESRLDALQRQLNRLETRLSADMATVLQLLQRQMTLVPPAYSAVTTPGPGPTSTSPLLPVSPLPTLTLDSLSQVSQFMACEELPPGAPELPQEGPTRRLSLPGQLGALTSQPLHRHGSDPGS
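Also: peak tail current of the secondary pulse compared with the same well before compound.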

| Structure (SMILES) | hERG current change (%, negative = inhibition) at 10uM [%] |
| --- | --- |
| O[C@@H]1CCCN2CCc3c([nH]c4ccccc34)[C@H]12 | 10.9 |
| CCOC(=O)c1sc(-c2ccccc2)cc1NC(=O)CSc1nnnn1C | -1.13 |
| Br.CCCCCCCCCCn1c2c(c(=N)c3c1CCC3)CCC2 | -78.9 |
| Cc1cccc(N2CCN(C(=O)c3ccc4c(c3)NC(=O)C(CSCc3cccc(F)c3)N4)CC2)c1C (centres unmarked) | 15.9 |
| O=C(NCc1ccccc1CN1CCCC1)c1cccc(S(=O)(=O)Nc2ccc(F)cc2)c1 | -75.2 |
| O=C(CSc1nc2c(c(=O)n1-c1ccc(Cl)cc1)SCC2)N1CCOCC1 | -14.2 |
| O=C(O)c1ccccc1C(=O)c1ccc(-c2ccccc2)cc1 | 17.2 |
| CCN(CC)c1ccc(NC(=O)CN2CCN(CC(=O)Nc3ccc(F)cc3)CC2)cc1 | -76.4 |
| O=C(COc1ccc(S(=O)(=O)N2CCOCC2)cc1)N1CCN(Cc2ccc3c(c2)OCO3)CC1 | -10 |
| COc1ccc(NC(=O)COC(=O)C2CC2)c(OC)c1 | -0.146 |
| O=C1c2ccccc2C(=O)N1CCc1nc(-c2cccnc2)no1 | -12.2 |
| O=c1c2cnn(-c3ccccc3)c2ncn1Cc1ccco1 | -7.57 |
| O=C(COc1ccc(Cl)cc1)N1CCCCCCC1 | -12.2 |
| Cc1cccc(CN2CCc3c([nH]c4ccccc34)C2CC(C)C)n1 (centres unmarked) | -3.98 |
| COc1ccccc1CNC(=O)c1oc2ccc(S(=O)(=O)N3CCCC3)cc2c1C | -4.46 |
| Cc1nn(-c2ccccc2)c2c1C(c1ccc(F)cc1F)C(C#N)=C(N)O2 (centres unmarked) | -9.42 |
| COc1cc(C)cc(CN2CCC(Cc3ccccc3)CC2)c1O | -52.2 |
| O=[N+]([O-])c1ccc(O)c(/C=N/n2cnc3ccccc32)c1 | 19.2 |
| O=C(O)c1ccc(NC(=S)NC(=O)c2ccc(-c3ccccc3)cc2)cc1 | 19.4 |
| COc1ccc(C2=NS(=O)(=O)N(C)C(C(=O)NCc3ccc4c(c3)OCO4)=C2)cc1 | -63.3 |
| CC(=O)N[C@@H](C)c1nc2ccccc2n1CCCN1CCN(c2nc(-c3ccc(C)cc3)cs2)CC1 | -56.2 |
| O=C(NCCCN1CCOCC1)c1ccc(Br)cc1 | -13.7 |

| Structure (SMILES) | hERG current change (%, negative = inhibition) at 10uM [%] |
| --- | --- |
| COc1ccc(C2=NN(C(=O)CN3CCCCC3)C(c3ccc(OC)cc3)C2)cc1 (centres unmarked) | -40.1 |
| FC(F)(F)c1cccc(Nc2cc(-c3ccccc3)nc3ncnn23)c1 | 13.5 |
| Cn1nnnc1SCC(=O)N1CCN(c2ccccc2)CC1 | 12.4 |
| CCOc1ccccc1NC(=O)c1ccc2c(=O)n3c(nc2c1)CCCCC3 | -58.6 |
| CC(=O)c1ccc(C(=O)NC2CCCN(Cc3ccc(Cl)cc3)C2)s1 (centres unmarked) | -66.4 |
| Cc1cccc(NC(=O)CSc2nccn2Cc2ccco2)c1 | 0.772 |
| O=C(CN1CCOc2ccccc21)NCc1cccs1 | 8.26 |
| O=C(NCc1ccccc1)c1ccc(CN2CCC(Cc3ccccc3)CC2)cc1 | -70.3 |
| O=C(CN1C(=O)NC2(CCCC2)C1=O)N1CCN(S(=O)(=O)c2cccc(F)c2)CC1 | 22.2 |
| CCOC(=O)CN(C)Cc1cn[nH]c1-c1ccc2cc(OC)ccc2c1 | -5.34 |
| CCOC(=O)c1cc([N+](=O)[O-])sc1N | 2.1 |
| CC(O)CN(Cc1ccc(Cl)cc1)CC(C)O (centres unmarked) | 7.61 |
| CC1CCCN(C(=O)CN2C(=O)C(C)Oc3ccccc32)C1 (centres unmarked) | 8.2 |
| Cc1cccc(NC(=O)C2CCN(C(=O)c3ccc(Cl)cc3)CC2)n1 | -51.5 |
| O=C(Nc1cccc(O)c1)c1noc2c1CCCCC2 | -8.56 |
| CN(CC(=O)Nc1cccc(F)c1)C(=O)/C=C/c1cn(Cc2ccccc2)nc1-c1cccnc1 | -48.8 |
| O=C(NCC1CCCO1)c1cc(S(=O)(=O)N2CCOCC2)ccc1Cl (centres unmarked) | 16.5 |
| Cc1ccc(CC2CC(=O)N(CCc3ccc4c(c3)OCO4)C2=O)cc1 (centres unmarked) | 3.17 |
| CCOc1ccc(-n2c(SCC(=O)Nc3cc(C(=O)O)ccc3Cl)nc3ccccc3c2=O)cc1 | 28.8 |
| O=C(Nc1ccc2c(c1)CCC2)c1cccc(S(=O)(=O)N2CCN(c3ccc(F)cc3)CC2)c1 | -3.29 |
| COc1ccc(S(=O)(=O)N2CCC(N3CCN(Cc4ccccc4)CC3)CC2)cc1.O=C(O)C(=O)O | -39.2 |
| CC(C)Oc1ccc(OCCn2c(S(=O)(=O)O)nc3c(N)ncnc32)cc1 | 15.9 |

| Structure (SMILES) | hERG current change (%, negative = inhibition) at 10uM [%] |
| --- | --- |
| N#CC[n+]1cc(-c2ccc(Cl)cc2)n2c1CCC2.[Cl-] | 5.21 |
| CCOc1ccc(Nc2nc(N)nc(CN(C)C3CCCCC3)n2)cc1 | -71.5 |
| CCOC(=O)c1ccccc1NC(=O)COC(=O)C1CC(=O)N(CCc2ccccc2)C1 (centres unmarked) | -75.6 |
| CSc1ncc(CN2CCCC(C(=O)c3ccc(C(C)(C)C)cc3)C2)cn1 (centres unmarked) | -31.9 |
| COC(=O)c1sccc1NC(=O)CC1C(=O)NCCN1C(=O)c1ccc(N(C)C)cc1 (centres unmarked) | 7.57 |
| CC(=O)Nc1ccccc1C(=O)C(=O)Nc1cccc(C(=O)NCc2ccc(C)cc2)c1 | -58.3 |
| O=C(O)COc1ccccc1/C=C1\SC(=S)N(c2cccnc2)C1=O | -10.1 |
| CC(=O)NCCc1nc2cc(NS(=O)(=O)c3ccc(Cl)cc3)ccc2n1C | 10.4 |
| O=C1CC(N2CCOCC2)=NN1c1ccc([N+](=O)[O-])cc1 | -8.54 |
| CC(C(=O)N1CCc2ccccc21)N1CCc2ccccc2C1 (centres unmarked) | -18.9 |
| COc1cc(CNCC(C)C)c(Br)cc1OCC(=O)NCc1ccccc1 | -10.7 |
| Cc1ccc(CC(=O)N2CCN(c3cccc(C(F)(F)F)c3)CC2)cc1 | -9.64 |
| CCCSc1nsc(NC(=O)CC)n1 | -30.5 |
| CC(C)=C1C2CCC1C1C(=O)N(c3nc(-c4ccccc4)c(C)s3)C(=O)C21 (centres unmarked) | -2.93 |
| C[C@@H]1C=C(C(=O)N2CCN(Cc3ccc4c(c3)OCO4)CC2)O[C@H](OCCCCO)C1 | 4.01 |
| Cc1ccc(S(=O)(=O)N2CCCCC2)cc1C(=O)NCCCN1CCOCC1 | 16.7 |
| N#CCSc1nnc(-c2ccccc2O)n1CCc1ccccc1 | -10.7 |
| Cc1cc(C(=O)N/N=C/c2ccc(-c3cccc(Br)c3)o2)n[nH]1 | 12.4 |
| CC(OC(=O)CNC(=O)COc1ccccc1)C(=O)N(C)Cc1ccccc1 (centres unmarked) | 5.07 |
| O=C(Nc1ccccc1)c1ccc(S(=O)(=O)NCc2ccco2)cc1 | -11.6 |
| Br.CCc1nnc2n1N=C(c1cccc([N+](=O)[O-])c1)CS2 | -32.1 |
